# Active and inactive are the calls of the source. Rule for the calls: active = hit-call score of the fitted dose curve at least 0.9, where 1 is the maximum; inactive = score below 0.9.
# Target: human p38beta (SAPK2) CMGC Kinase, MAPK11 (gene 5600) (UniProt Q15759)
# Assay: ERF_KP_ENZ_hMAPK11: Eurofins (ERF) Enzymatic Radiometric [10 uM ATP] KinaseProfiler LeadHunter Assay for human p38beta (SAPK2) CMGC Kinase
# Procedure: ERF_KP_ENZ_hMAPK11 is a biochemical, single-readout assay that uses extracted gene-proteins in a cell-free assay. Measurements were taken 0.66 hour after chemical dosing in a 96-well plate. See SAPK2 (p38beta) Human CMGC Kinase Enzymatic Radiometric Assay [10 uM ATP], KinaseProfiler.ERF_KP_ENZ_hMAPK11 is an assay component calculated from the ERF_KP_ENZ_hMAPK11 assay. It is designed to measure enzyme activity using a type of enzyme reporter as detected by scintillation counting with radiometry technology.Data from the assay component ERF_KP_ENZ_hMAPK11 was analyzed at the assay endpoint, ERF_KP_ENZ_hMAPK11, in the positive analysis fitting direction relative to DMSO as the negative control and baseline of activity. Using a type of enzyme reporter, loss-of-signal activity can be used to understand changes in enzymatic activity as they relate to gene MAPK11. To generalize the intended target to other relatable targets, this assay endpoint is annotated to the kinase intended target family, where the subfamily is serine/threonine kinase.
# SAPK2b (h) is incubated with 25 mM Tris pH 7.5, 0.02 mM EGTA, 0.33 mg/mL myelin basic protein, 10 mM MgAcetate and [gamma-33P]-ATP (specific activity and concentration as required). The reaction is initiated by the addition of the Mg/ATP mix. […]
# human p38beta (SAPK2) CMGC Kinase, MAPK11 (gene 5600), sequence (Q15759 whole entry, looked up): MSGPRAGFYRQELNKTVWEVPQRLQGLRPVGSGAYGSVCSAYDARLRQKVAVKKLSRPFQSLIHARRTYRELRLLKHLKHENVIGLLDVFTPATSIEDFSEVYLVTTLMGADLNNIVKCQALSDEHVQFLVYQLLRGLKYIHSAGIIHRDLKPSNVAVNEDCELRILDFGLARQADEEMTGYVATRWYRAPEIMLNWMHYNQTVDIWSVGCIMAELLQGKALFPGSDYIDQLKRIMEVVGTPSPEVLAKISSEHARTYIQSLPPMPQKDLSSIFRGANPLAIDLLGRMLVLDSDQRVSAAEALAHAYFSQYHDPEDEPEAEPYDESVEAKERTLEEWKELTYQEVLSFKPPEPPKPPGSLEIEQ
row,Compound,AC50
1,O=C(/C=C/c1ccc(O)cc1)CC(=O)/C=C/c1ccc(O)cc1,0.293 nM (active)

# From PubChem BioAssay AID2284109 (EPA ToxCast)
